Assay results taken from PubChem BioAssay (Tox21).
Records with an inconclusive call do not appear. Activity calls are given as the source filed them. Unless noted, calls follow the shape of the full dose curve.

Legend:
[1] = Nuclear factor erythroid 2-related factor 2/antioxidant responsive element (Nrf2/ARE) small molecule agonists: luciferase reporter gene qHTS assay in human keratinocytes (AID 1919969); also: nearly all actives have a fitted effect of over 35% in size; also: potency is read from the fitted curve at half-maximal effect
[2] = biological target: KiSS-1 receptor (Homo sapiens) (UniProt Q969F8); assay: Human kisspeptin (KISS1R) small molecule agonists, calcium flux assay in KISS1R-HEK293 cells (AID 1920064; active = well fitted activation curve with a large enough effect in the repeat runs)
Chain of KiSS-1 receptor (Homo sapiens) (Q969F8 whole entry, looked up): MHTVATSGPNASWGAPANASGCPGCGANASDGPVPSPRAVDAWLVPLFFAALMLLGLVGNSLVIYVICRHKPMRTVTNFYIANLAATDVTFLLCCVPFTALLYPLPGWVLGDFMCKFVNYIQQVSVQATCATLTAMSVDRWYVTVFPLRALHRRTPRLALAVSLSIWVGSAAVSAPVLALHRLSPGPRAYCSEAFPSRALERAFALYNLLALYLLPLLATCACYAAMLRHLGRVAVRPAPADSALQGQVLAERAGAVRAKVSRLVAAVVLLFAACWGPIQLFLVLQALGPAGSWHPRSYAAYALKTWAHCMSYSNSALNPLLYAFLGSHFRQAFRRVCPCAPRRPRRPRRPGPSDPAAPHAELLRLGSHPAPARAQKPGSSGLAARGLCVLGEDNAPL
In short: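 After overnight (18 h) culture at 37 C/5% CO2, human KISS1R-HEK293 cells received calcium dye for 1 h, then test compound; emission at 540 nm (excitation 480 nm) was tracked for 3 min.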

[3] = G protein-coupled receptor (GPCR) small molecule agonists, calcium flux assay: HEK293 wild type cell line counter screen (AID 1920065)
In short: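 Following 18 h incubation at 37 C/5% CO2, plates got calcium dye for 1 h; compounds, ATP or DMSO were then pinned in and fluorescence followed kinetically (480/540 nm).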

[4] = p53 small molecule agonists, cell-based qHTS assay with human liver microsomes (AID 1963577);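 also: p53 response element beta-lactamase reporter cells with liver microsomes plus NADPH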
In short: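 Reporter activation was measured by LiveBLAzer fluorescence intensity in p53RE-bla cells, which had been exposed to compounds for 16 h at 37 C alongside 0.5 mg/mL human liver microsomes and 0.5 mg/mL NADPH (final concentrations).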

[5] = p53 small molecule agonists, cell-based qHTS assay with rat liver microsomes (AID 1963578)
In short: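 Compound in DMSO added to p53RE-bla cells 5 h post-plating; rat microsomes/NADPH 0.5 mg/mL final; 16 h, 37 C; LiveBLAzer 2 h RT.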

[6] = p53 small molecule agonists, cell-based qHTS assay with rat liver microsomes: qHTS cell viability counter screen (AID 1963580); also: nearly all actives have a fitted effect of over 45% in size; also: potency is read from the fitted curve at half-maximal effect
In short: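 Cytotoxicity counter screen: intracellular ATP measured by CellTiter-Glo luminescence in the same wells as the beta-lactamase reporter read, on HCT-116 p53RE-bla cells exposed 16 h at 37 C to compounds with rat liver microsomes and NADPH, each 0.5 mg/mL final.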

[7] = p53 small molecule agonists, cell-based qHTS assay: qHTS cell viability counter screen (AID 1963581); also: nearly all actives have a fitted effect of over 45% in size; also: potency is read from the fitted curve at half-maximal effect
In short: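 qHTS counter screen: 16 h compound exposure at 37 C of p53RE-bla HCT-116 cells (4,000 per well, seeded 5 h prior), cell viability by ATP luminescence.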

[8] = cAMP Responsive Elements (CRE) small molecule agonists, cell-based qHTS assay (AID 1963590)
In short: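 Test agents in DMSO were incubated 3 h at 37 C/5% CO2 with CRE-bla HEK 293T cells seeded 18 h earlier; LiveBLAzer B/G FRET substrate was added and read after 2 h at room temperature.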

[9] = cAMP Responsive Elements (CRE) small molecule antagonists, cell-based qHTS assay (AID 1963591; active = well fitted inhibition curve with a large enough effect in the signal ratio in the repeat runs, not every such curve was filed as active; the % refers to the signal ratio; also: potency is read from the fitted curve at half-maximal effect)
In short: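 Reporter line CRE-bla HEK 293T in dialyzed-FBS DMEM; cells preincubated 18 h, treated 3 h with compound plus NKH477 (0.25 uM final); LiveBLAzer FRET, 2 h RT.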

[10] = biological target: Beta-2 adrenergic receptor (Homo sapiens) (UniProt P07550); assay: Adrenergic beta2 receptor (ADRB2) small molecule antagonists, cell-based qHTS assay (AID 1963592); also: nearly all actives have a fitted effect of over 50% in size; also: potency is read from the fitted curve at half-maximal effect
Chain of Beta-2 adrenergic receptor (Homo sapiens) (P07550 whole entry, looked up): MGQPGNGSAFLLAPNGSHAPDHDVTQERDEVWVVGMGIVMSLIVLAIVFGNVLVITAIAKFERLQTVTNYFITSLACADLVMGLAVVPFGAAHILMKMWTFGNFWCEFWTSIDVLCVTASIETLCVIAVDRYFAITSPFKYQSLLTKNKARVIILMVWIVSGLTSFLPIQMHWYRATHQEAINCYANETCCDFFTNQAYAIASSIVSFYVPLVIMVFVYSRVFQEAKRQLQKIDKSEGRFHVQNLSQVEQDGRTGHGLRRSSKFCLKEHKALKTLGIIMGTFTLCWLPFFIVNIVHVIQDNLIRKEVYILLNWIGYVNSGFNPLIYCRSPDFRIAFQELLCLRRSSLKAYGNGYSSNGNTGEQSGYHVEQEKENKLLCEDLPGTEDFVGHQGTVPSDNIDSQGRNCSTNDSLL
In short: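 Assay format: CHO-ADRB2 cells, 18-20hr seeding at 37C/5% CO2, then compound plus 1nM isoproterenol agonist mix for 0.5hr RT. Homogeneous time-resolved fluorescence cAMP detection after 1hr, expressed as 665/615 nm ratio.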

[11] = biological target: Beta-2 adrenergic receptor (Homo sapiens) (UniProt P07550); assay: Adrenergic beta2 receptor (ADRB2) small molecule agonists, cell-based qHTS assay (AID 1963593); also: potency is read from the fitted curve at half-maximal effect;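 as to activation: CHO cells stably overexpressing human ADRB2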
In short: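 CHO cells stably over-expressing ADRB2 were plated overnight at 37C, then dosed with compounds plus a stimulation mix containing 100uM IBMX and 25uM Ro-20-1724 for 0.5hr at room temperature. cAMP was measured by HTRF competition, 1hr.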

[12] = biological target: D(2) dopamine receptor (Homo sapiens) (UniProt P14416); assay: Dopamine D2 receptor (DRD2) small molecule agonists, cell-based qHTS assay (AID 1963594); also: nearly all actives have a fitted effect of over 35% in size
Chain of D(2) dopamine receptor (Homo sapiens) (P14416 whole entry, looked up): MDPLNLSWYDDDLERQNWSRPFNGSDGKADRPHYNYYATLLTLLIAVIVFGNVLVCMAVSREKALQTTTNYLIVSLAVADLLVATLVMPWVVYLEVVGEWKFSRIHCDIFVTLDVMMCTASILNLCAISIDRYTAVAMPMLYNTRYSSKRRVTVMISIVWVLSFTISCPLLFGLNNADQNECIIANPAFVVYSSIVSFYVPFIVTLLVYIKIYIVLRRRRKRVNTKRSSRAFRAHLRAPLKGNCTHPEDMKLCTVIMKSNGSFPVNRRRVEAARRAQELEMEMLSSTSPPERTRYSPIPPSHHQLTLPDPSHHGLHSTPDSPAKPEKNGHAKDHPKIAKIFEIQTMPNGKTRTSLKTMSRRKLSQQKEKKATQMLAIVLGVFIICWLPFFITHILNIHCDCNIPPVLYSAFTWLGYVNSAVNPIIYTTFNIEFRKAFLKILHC
In short: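 HEK293 cells stably expressing human DRD2, pre-treated with PDE inhibitor Ro20-1724 (0.1 mM final) and compound 10 min at room temperature, then stimulated with NKH477 (200nM […]) for 30 min. cAMP read by HTRF (665/620 nm).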

[13] = biological target: D(2) dopamine receptor (Homo sapiens) (UniProt P14416); assay: Dopamine D2 receptor (DRD2) small molecule antagonists, cell-based qHTS assay (AID 1963595; active = well fitted inhibition curve with a large enough effect in the signal ratio in the repeat runs, with a control signal flat; the % refers to the signal ratio; also: potency is read from the fitted curve at half-maximal effect)
In short: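 Stable D2 receptor HEK293 line, 24 h after seeding. Compound preincubated 10 min, then quinpirole (12 nM) with forskolin analogue NKH477 (200 nM), 30 min, room temperature. Detection by time-resolved FRET of cAMP.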

[14] = p53 small molecule agonists, cell-based qHTS assay with human liver microsomes: qHTS cell viability counter screen (AID 1963579); also: nearly all actives have a fitted effect of over 45% in size; also: potency is read from the fitted curve at half-maximal effect
In short: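 HLM-supplemented (0.5 mg/mL final) and NADPH-supplemented (0.5 mg/mL final) p53RE-bla cultures, 4,000 cells per well, were dosed with compounds in DMSO for 16 h at 37 C; luminescent ATP detection (CellTiter-Glo, 30 min, room temperature) quantified surviving cells.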

[15] = biological target: Muscarinic acetylcholine receptor M1 (Homo sapiens) (UniProt P11229); assay: Cholinergic receptor muscarinic 1 (CHRM1) small molecule antagonists, cell-based qHTS assay (AID 1963588); also: nearly all actives have a fitted effect of over 40% in size; also: potency is read from the fitted curve at half-maximal effect
Chain of Muscarinic acetylcholine receptor M1 (Homo sapiens) (P11229 whole entry, looked up): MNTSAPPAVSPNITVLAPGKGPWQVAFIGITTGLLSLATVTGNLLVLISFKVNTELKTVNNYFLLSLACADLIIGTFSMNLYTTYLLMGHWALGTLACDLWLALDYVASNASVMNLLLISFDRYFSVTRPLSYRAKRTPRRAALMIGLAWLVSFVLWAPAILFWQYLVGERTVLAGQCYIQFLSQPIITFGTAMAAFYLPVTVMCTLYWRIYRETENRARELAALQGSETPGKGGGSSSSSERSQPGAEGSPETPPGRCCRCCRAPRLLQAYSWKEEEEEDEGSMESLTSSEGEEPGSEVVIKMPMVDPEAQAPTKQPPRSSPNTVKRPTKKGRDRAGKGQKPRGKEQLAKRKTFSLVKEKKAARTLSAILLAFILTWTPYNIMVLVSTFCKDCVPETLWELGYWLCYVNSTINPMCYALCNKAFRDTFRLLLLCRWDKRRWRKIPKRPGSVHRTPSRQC
In short: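 Compounds were tested at 15 concentrations in three independent runs. Dye-loaded CHRM1-CHO cells were exposed 5 min at room temperature before stimulation by acetylcholine added at 50nM. Intracellular calcium was read kinetically on FDSS for 3 min.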

[16] = biological target: Muscarinic acetylcholine receptor M1 (Homo sapiens) (UniProt P11229); assay: Cholinergic receptor muscarinic 1 (CHRM1) small molecule agonists, cell-based qHTS assay (AID 1963589); also: nearly all actives have a fitted effect of over 35% in size
In short: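 Kinetic fluorescence (1 s intervals) of calcium-sensitive dye in human M1 CHO cells after compound addition; cells pre-incubated 18 h at 37 C/5% CO2 and dye-loaded 1 h.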

[17] = biological target: 5-hydroxytryptamine receptor 2A (Homo sapiens) (UniProt P28223); assay: 5-hydroxytryptamine receptor 2A (HTR2A) small molecule agonists, cell-based qHTS assay (AID 1963587); also: nearly all actives have a fitted effect of over 30% in size; also: potency is read from the fitted curve at half-maximal effect
Chain of 5-hydroxytryptamine receptor 2A (Homo sapiens) (P28223 whole entry, looked up): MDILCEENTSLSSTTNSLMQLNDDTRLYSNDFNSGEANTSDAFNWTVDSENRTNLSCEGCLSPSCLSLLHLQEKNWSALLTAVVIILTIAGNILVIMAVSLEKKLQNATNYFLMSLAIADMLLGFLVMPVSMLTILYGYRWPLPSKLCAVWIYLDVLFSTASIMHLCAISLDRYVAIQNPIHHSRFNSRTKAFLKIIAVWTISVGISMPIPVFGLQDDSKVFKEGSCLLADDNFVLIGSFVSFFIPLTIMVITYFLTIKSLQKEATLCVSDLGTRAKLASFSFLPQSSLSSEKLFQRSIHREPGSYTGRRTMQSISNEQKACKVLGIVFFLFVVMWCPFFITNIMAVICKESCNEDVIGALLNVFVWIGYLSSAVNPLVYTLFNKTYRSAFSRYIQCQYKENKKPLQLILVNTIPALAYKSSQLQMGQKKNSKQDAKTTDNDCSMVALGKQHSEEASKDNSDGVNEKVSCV
In short: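 CHO cells stably expressing human HTR2A, plated 18 h, loaded with calcium dye 1 h at 37 C. Agonist mode: compounds added and intracellular calcium fluorescence recorded kinetically for 2 min at 1 sec intervals.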

[18] = p53 small molecule agonists, cell-based qHTS assay (AID 1963582; active = well fitted activation curve with a large enough effect in the signal ratio in the repeat runs, not every such curve was filed as active; the % refers to the signal ratio)
In short: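 Measured: fluorescence from cleaved LiveBLAzer substrate. System: p53RE-bla cells, 16 h compound treatment at 37 C, 2 h substrate step at room temperature.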

[19] = biological target: 5-hydroxytryptamine receptor 2A (Homo sapiens) (UniProt P28223); assay: 5-hydroxytryptamine receptor 2A (HTR2A) small molecule antagonists, cell-based qHTS assay (AID 1963586); also: nearly all actives have a fitted effect of over 45% in size
In short: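 CHO cells stably expressing human HTR2A were plated for 18 h at 37 C, then loaded with calcium dye for 1 h. Compounds were preincubated 5 min at room temperature before DOI (4 nM solution) was added. Kinetic fluorescence was read for 3 min.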

Measured: Potency

NC(N)=N/N=C/c1c(Cl)cccc1Cl
not listed: [14] | [15] | [16] | [17] | [18] | [19]
inactive: all other assays above

CCCCC(CC)CN=C(N)NC(N)=NCCCCCCN=C(N)NC(N)=NCC(CC)CCCC (stereo not given)
active: [14] 22.3 µM | [6] 17.8 µM | [7] 19.9 µM | [15] 0.918 µM | [9] 29.8 µM | [10] 29.8 µM | [13] 13.3 µM
inactive: [1] | [2] | [3] | [4] | [5] | [16]

CC[C@@]1(O)C(=O)OCc2c1cc1n(c2=O)Cc2cc3c(CN(C)C)c(O)ccc3nc2-1
inactive: [1] | [2] | [6] | [10] | [11] | [12] | [13]

CCN(CC)CCOC(=O)C1(C2CCCCC2)CCCCC1
inactive: [1] | [2] | [3] | [14] | [6] | [10]

CC(CN(C)C)CN1c2ccccc2CCc2ccccc21 (stereo not given)
inactive: [1] | [2] | [3] | [4] | [5] | [6] | [17] | [15] | [16] | [12]
active: [13] 23.7 µM

C=CC(C)(CCC=C(C)C)OC(=O)/C=C/c1ccccc1 (stereo not given)
active: [1] 68.6 µM
not listed: [6] | [11] | [12] | [14]
inactive: all other assays above

CN(C)c1ccc(N=Nc2ccccc2C(=O)O)cc1
active: [1] 61.1 µM
not listed: [4] | [7] | [8] | [9] | [11] | [14] | [18]
inactive: all other assays above

CCCC1C(CC)=CC(CC)=CN1c1ccccc1 (stereo not given)
active: [1] 61.1 µM
not listed: [6] | [8] | [9] | [11] | [14] | [16] | [18]
inactive: all other assays above

O=C(CC(=O)C(F)(F)F)c1ccccc1
active: [1] 49.2 µM | [17] 49.7 µM | [11] 13.9 µM
not listed: [5] | [6] | [8] | [14]
inactive: all other assays above

CN(C)c1ccc(O)c2c1C[C@H]1C[C@H]3[C@H](N(C)C)C(=O)C(C(N)=O)=C(O)[C@@]3(O)C(=O)C1=C2O
not listed: [4] | [5] | [6] | [9] | [11] | [15] | [18]
inactive: all other assays above

CCCC(=O)OCCc1ccccc1
not listed: [7] | [11] | [16] | [17]
inactive: all other assays above

Oc1cc(Cl)cc(Cl)c1Cl
active: [1] 49.7 µM | [14] 29.6 µM
inactive: [2] | [3] | [17] | [15] | [16] | [10] | [12]

COc1ccc(N=Nc2cc(C)c(N=Nc3ccc(S(=O)(=O)O)cc3)cc2OC)cc1
not listed: [6] | [9] | [10] | [11]
inactive: all other assays above
